Data reported in article PMC12136788.
Substitutions are numbered along the chain they refer to. The full ranking holds about 24,000 sequences; the median of “enrichment r” is about 0.99, and the highest 2% start at about 3.7. Shown is part of a subset that was picked to be rich in the highest values.

T1: UNK ZnF1-3 (human, UniProt Q9C0B0 31-174)
T1 sequence: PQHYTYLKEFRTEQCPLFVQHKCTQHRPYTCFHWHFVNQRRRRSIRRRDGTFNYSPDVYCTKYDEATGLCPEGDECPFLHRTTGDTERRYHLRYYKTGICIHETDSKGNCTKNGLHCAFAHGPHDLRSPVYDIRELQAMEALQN

B1: chr5:176910979:176910980:-_ENSG00000196923_ENST00000355841|hu_hu|FALSE|FALSE (ssRNA)
RNA: GGGAGUUCUACAGUCCGACGAUCCCCAGCGUCGAUCUUGAAGUCACAGCCAUGGCAUUUCGUGCCAAACAUCUUCUCAUAGUCUCGCUCGCAAUAGGGCACGCCCUCCUCCAUGUAGAAGGCCCUGUUCCGGAUGGGCGUCUUCAACAGAGGAUUGAGCAUCA
B2: 118753231_118753351_2268_3pUTR_ENSG00000125354_ENST00000354416|human|control|control (ssRNA)
RNA: GGGAGUUCUACAGUCCGACGAUCUGAAAUACCUCACAAGAAGAAUUCGGUAAGGCUAUCAUUCAAGACUCUAGGCUGGUAAUAAUAUUCAGGUUUAUUCUCCCUUUUGCAUCUGUGGGAUACCCAGAGUUAGAGAGAGGGGAACAACAGAGGAUUGAGCAUCA
B3: 16459948_16460068_3699_3pUTR_ENSMUSG00000024639_ENSMUST00000025541|mouse|control|control (ssRNA)
RNA: GGGAGUUCUACAGUCCGACGAUCAUCCCUAGUCAGAAAUAAACUGACAAAUUUACAUUCUCCUCUCUUAAAAAAGUAAAUAAAAUAACAUUAUUCAAAAUGUGAAUUAGCUAUAAGACAUACAAUUACAUAGAUACAUAUCAACAACAGAGGAUUGAGCAUCA
B4: chr17:64801638:64801639:+_ENSG00000154229_ENST00000413366|hu_hu|motif|central (ssRNA)
RNA: GGGAGUUCUACAGUCCGACGAUCAUCAAAUACAUAUAUAUACACACACAUAUGUAGUAAGAGCCUAAUCUAUCACGUAAACGGGCCAUUCAUUUUUGAAAUUUUAUCUACAUUUAAAAAGUAAUCUAUCUGAUACAGUGCCCACAACAGAGGAUUGAGCAUCA
B5: chr5:151611259:151611260:+_ENSMUSG00000034021_ENSMUST00000016569|mus_mus|FALSE|FALSE (ssRNA)
RNA: GGGAGUUCUACAGUCCGACGAUCGCAUUUCUGAACAUAAUGUUCAAGAAGUAAUAUCUAUACACAAUAACAUUCUAGACUAUUAAAAGCCCAUUCAAAUUACAGAAUUUUAUUGAUACAGUAGAUUAAUAUAAACUGAAAAAACAACAGAGGAUUGAGCAUCA
B6: 66017293_66045708_550_CDS_ENSMUSG00000056515_ENSMUST00000070673|mouse|control|control (ssRNA)
RNA: GGGAGUUCUACAGUCCGACGAUCAGCGUCCUUCAGGGGCACCUCCCUAAUAUCAGAGAGGUCACACUUGUUCCCAGCAAUCGCCAUCACAAUGUUUUCUGGGCCGUGCUCCUUCAGCUCCUUGACCCAUUUUUUCAAGGUAUGCAACAGAGGAUUGAGCAUCA
B7: 8158834_8158954_592_CDS_ENSG00000178921_ENST00000314666|human|control|control (ssRNA)
RNA: GGGAGUUCUACAGUCCGACGAUCAGGGCCAUUGAGGGGUUCCGGCAUGCUCUCAGGGGAGAAACUCUGGAUGGGAUGGGGGAAGUGCUGCUCUGUCAUCCGGUCGUGCAGGGUAGCCAGAGCAAUGGCUUCCACCUCAGCUGACAACAGAGGAUUGAGCAUCA
B8: chr6:41757443:41757444:+_ENSG00000214736_ENST00000398881|hu_mus|hu_hu_hu_mus_False|58_108 (ssRNA)
RNA: GGGAGUUCUACAGUCCGACGAUCGAACUGUCUGCUGGCAACAUCUCAGCCGACACUGGGGGAUGGGGGGGCAGUGGGAAACUAGGCAGGCAAGGAGAGGGAGUCAACUUCAGCUGCCACUCAGGUAGGAUCUUGUGGUCACAGCAACAGAGGAUUGAGCAUCA
B9: 25965218_25965338_4171_CDS_ENSG00000143970_ENST00000336112|human|control|control (ssRNA)
RNA: GGGAGUUCUACAGUCCGACGAUCGCCUCUAUAGCUUGGCCCUAUCUGGGUGGGGCUUCCAUACAACUUCGGGGUUUGCAGGGGUGGAAGGAGUAGGGGCUGGUGGGUGGGGCUGUCUGCAGGCAGAGGAAGAACAGUAGAACUCAACAGAGGAUUGAGCAUCA
B10: 53358179_53360397_419_3pUTR_ENSMUSG00000033054_ENSMUST00000035850|mouse|control|control (ssRNA)
RNA: GGGAGUUCUACAGUCCGACGAUCCAUCGCUGCCGCUUGAUUUCUGCAAUUCCAUUUCUCGUUCGAGCUCUCUGAUGGGCAGCAAACCCUGGAGAACUGUGCAUGCUCCUGAUCUGAGAGAGUGUGUGGUCUAGCUUCUUCCAUCAACAGAGGAUUGAGCAUCA
B11: chr2:27806210:27806211:+_ENSMUSG00000026837_ENSMUST00000028280|mus_hu|FALSE|FALSE (ssRNA)
RNA: GGGAGUUCUACAGUCCGACGAUCUGUGGUUUCUUUGGCAGCUUCCACGGGCUUCUUGCUGGGGGUGGGCUCCUUCCCUAGGUCUUCGGGGUCUUCGUAGUAGGGGUAUUCGUAGUAAUAGGUCUCACCCUCGCCGUCUCCUUCCAACAGAGGAUUGAGCAUCA
B12: 31370942_31371062_1482_CDS_ENSMUSG00000006307_ENSMUST00000006470|mouse|control|control (ssRNA)
RNA: GGGAGUUCUACAGUCCGACGAUCUCCUGUGGUGGUGCUAGGGUUUGGAGUGGGAGAAAGGGUGCCCUCUGGUCCUGACCGAGCAGCUUCCCUCUCUGCCCGCUGGCUAGGAGUCAGGGGAGGCCUGCCCCUCUUCCUAGAGCACAACAGAGGAUUGAGCAUCA
B13: chr6:43255143:43255144:+_ENSG00000146216_ENST00000259750|hu_hu|FALSE|FALSE (ssRNA)
RNA: GGGAGUUCUACAGUCCGACGAUCCUCAGGCCCCCUUCUUCCUCCCAGCUCCAAACCAGGGUGUUGUUGGUCCUGGGGCAGAGGUGAGGCUGGGGGCCCUACAUUCACGGUUCGGUUGGUGGCAAGGAGCAGGCCCAGGGCCUGCAACAGAGGAUUGAGCAUCA
B14: chr6:41757443:41757444:+_ENSG00000214736_ENST00000398881|hu_mus|hu_hu_hu_mus_False|18_108 (ssRNA)
RNA: GGGAGUUCUACAGUCCGACGAUCGAACUGUCUGCUGGCAACAUCUCAGCCGACACUGGGGGAUGGGGGGGCAGUGGGGGGGGGUUCAGGCAAGGAGAGGGAGUCAACUUCAGCUGCUCAAACUUCAGGAUCUUGUGGUCACAGCAACAGAGGAUUGAGCAUCA
B15: chr6:41757443:41757444:+_ENSG00000214736_ENST00000398881|hu_mus|hu_hu_hu_mus_False|8_108 (ssRNA)
RNA: GGGAGUUCUACAGUCCGACGAUCGAACUGUCUGCUGGCAACAUCUCAGCCGACACUGGGGGAUGGGGGGGCAGUGGGGGGGGGUUCAGGCAAGGAGAGGGAGUCAACUUCAGCUGCCACUCAGGUAGCUGCCAUCAGUCACAGCAACAGAGGAUUGAGCAUCA
B16: chr5:138654669:138654670:+_ENSG00000015479_ENST00000502499|hu_hu|motif|central (ssRNA)
RNA: GGGAGUUCUACAGUCCGACGAUCUUUCUUUAUUCUUUUAUACUUCUGGGAUAAAUGAACUCUCACUGGCUUGCCAAAUACGGACGCUGGUGUGGUUGUGUAAUAAUCCACUGCGGCCUGAGCAUCCUCUGUGGUUGCCAUUUCCAACAGAGGAUUGAGCAUCA
B17: 59350742_59359075_1706_CDS_ENSG00000157450_ENST00000557998|human|control|control (ssRNA)
RNA: GGGAGUUCUACAGUCCGACGAUCGUUCUGUGACGACCCUCCACAUGGUGAGUGCUGGGGACAGCAGGAAGGUAACCUUGGCAUUGCAGGAGGGCCAGUUUCCGUUACAGCACUAGAUGUAGUUCUCCUUGAGUCAUCUCCUAUCAACAGAGGAUUGAGCAUCA
B18: chr13:100518589:100518590:+_ENSG00000125246_ENST00000339105|hu_mus|FALSE|FALSE (ssRNA)
RNA: GGGAGUUCUACAGUCCGACGAUCUUCCCUUGACUGUCUGAGAAGUCCGUCUUCAUCUCGGAAGUCAAUGUACACAAGAUCUAUGGCUUGUAGGCCAAAGGCUUUUGCCGUGACAACAACCUUCUGCCGGGCAUAGAGGAUGUCCAACAGAGGAUUGAGCAUCA
B19: chr17:65337090:65337091:-_ENSG00000197170_ENST00000584008|hu_mus|FALSE|FALSE (ssRNA)
RNA: GGGAGUUCUACAGUCCGACGAUCCCAGUCAUUUAAUAAAUUAUUUGGAUCCUUGGGUCUCUGGAAGUUGAUGACUCCAGCCAACCUGUCUACUUUAGCAAAGAUGGUCUUGUUAACGACUAGAUUCGAGAGGAAAGCCUCUGACAACAGAGGAUUGAGCAUCA
B20: chr12:35831226:35831227:+_ENSMUSG00000020590_ENSMUST00000048519|mus_mus|motif|central (ssRNA)
RNA: GGGAGUUCUACAGUCCGACGAUCUCAGCAGAAGACAUAUAGCCUCUUUGUGUCUAUGUUCAUCUGUGCAACAAGUGCACGGAAUAGAAUAAUUUUAUUAACCAGAGAAUACUGUACUCUACUCAUCGGUUAAACACUCUACACCAACAGAGGAUUGAGCAUCA
B21: chr9:91093546:91093547:+_ENSG00000106723_ENST00000375859|hu_mus|FALSE|FALSE (ssRNA)
RNA: GGGAGUUCUACAGUCCGACGAUCUACAUCAUAAUUAUAAAAAUUACUUACAGAAUUAACAGUUGUACUGUGUAUACUUCUAAAUGCAGAGAACAGGGAACCGUCUACACGUUGUAUAAAAUAAAAUUAAAAUUAAAAAUGAAUCAACAGAGGAUUGAGCAUCA
B22: chr9:91093546:91093547:+_ENSG00000106723_ENST00000375859|hu_mus|motif|central (ssRNA)
RNA: B21 RNA with U80G, A81G

What follows are binders tested against T1, UNK ZnF1-3 (assay: nsRBNS (natural sequence RNA bind-n-seq); RBNS binding buffer (assumed for nsRBNS): 25 mM Tris pH 7.5, 150 mM KCl, 3 mM MgCl2, 0.01% Triton X-100, 500 ug/ml BSA, 20 U/ml SUPERase-In, 4 C; UNK is unkempt and MSI1 is Musashi-1; names of the RNAs are library labels; protein concentration not given here; high values mean tight binding).
With B1 the binding signal was 0.849 enrichment R.
Work on B2 yielded a binding signal of 1.58 enrichment R.
B3 gave a binding signal of 1.33 enrichment R.
Work on B4 yielded a binding signal of 1.16 enrichment R.
B5 was tested, and the binding signal was 11 enrichment R.
Work on B6 yielded a binding signal of 0.683 enrichment R.
Binder B7 has a binding signal of 0.632 enrichment R.
Work on B8 yielded a binding signal of 1.42 enrichment R.
In the case of B9, the binding signal is reported as 5.58 enrichment R.
Work on B10 yielded a binding signal of 0.827 enrichment R.
Work on B11 yielded a binding signal of 0.604 enrichment R.
Binder B12 has a binding signal of 0.887 enrichment R.
In the case of B13, the binding signal is reported as 0.703 enrichment R.
Work on B14 yielded a binding signal of 4.19 enrichment R.
With B15 the binding signal was 5.65 enrichment R.
With B16 the binding signal was 0.487 enrichment R.
Work on B17 yielded a binding signal of 0.898 enrichment R.
B18 was tested, and the binding signal was 0.641 enrichment R.
Binder B19 has a binding signal of 1.07 enrichment R.
In the case of B20, the binding signal is reported as 0.463 enrichment R.
For B21, the binding signal was 7.07 enrichment R.
B22 was tested, and the binding signal was 4.68 enrichment R.
